Measurements: ChEMBL document CHEMBL1961873, “Compounds: GSK PKIS; Assays: Nanosyn kinase panel” (2012)

Assays:
[1] = target: MAP/microtubule affinity-regulating kinase 3 (Homo sapiens) (UniProt P27448); conditions: at 1 µM;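 further: reported values are averaged percent inhibition of MARK3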
[2] = target: T1, MAP/microtubule affinity-regulating kinase 4 (Homo sapiens) (UniProt Q96L34); conditions: at 0.1 µM
T1 sequence (whole entry): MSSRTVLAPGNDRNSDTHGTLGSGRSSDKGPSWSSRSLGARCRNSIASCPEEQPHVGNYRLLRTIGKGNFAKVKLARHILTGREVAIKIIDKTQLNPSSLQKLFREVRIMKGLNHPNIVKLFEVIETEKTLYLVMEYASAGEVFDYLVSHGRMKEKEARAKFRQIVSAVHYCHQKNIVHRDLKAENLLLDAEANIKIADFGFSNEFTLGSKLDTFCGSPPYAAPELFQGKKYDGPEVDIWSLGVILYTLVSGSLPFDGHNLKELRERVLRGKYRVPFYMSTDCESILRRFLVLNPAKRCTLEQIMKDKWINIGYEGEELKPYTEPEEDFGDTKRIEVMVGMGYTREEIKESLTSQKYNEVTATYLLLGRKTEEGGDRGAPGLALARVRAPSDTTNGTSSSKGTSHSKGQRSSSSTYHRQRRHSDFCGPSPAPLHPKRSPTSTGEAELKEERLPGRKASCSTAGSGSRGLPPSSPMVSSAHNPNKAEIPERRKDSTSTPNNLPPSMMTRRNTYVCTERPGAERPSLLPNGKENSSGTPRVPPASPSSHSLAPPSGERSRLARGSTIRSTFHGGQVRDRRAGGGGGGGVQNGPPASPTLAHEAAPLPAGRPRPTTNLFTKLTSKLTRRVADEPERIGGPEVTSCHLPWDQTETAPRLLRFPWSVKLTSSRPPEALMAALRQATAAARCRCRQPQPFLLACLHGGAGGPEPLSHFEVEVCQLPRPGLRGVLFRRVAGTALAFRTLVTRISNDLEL

[3] = target: T1, MAP/microtubule affinity-regulating kinase 4 (Homo sapiens); conditions: at 1 µM
[4] = target: Maternal embryonic leucine zipper kinase (Homo sapiens) (UniProt Q14680); conditions: at 0.1 µM
[5] = target: Maternal embryonic leucine zipper kinase (Homo sapiens) (UniProt Q14680); conditions: at 1 µM
[6] = target: MAP kinase-interacting serine/threonine-protein kinase 1 (Homo sapiens) (UniProt Q9BUB5); conditions: at 0.1 µM
[7] = target: MAP kinase-interacting serine/threonine-protein kinase 1 (Homo sapiens) (UniProt Q9BUB5); conditions: at 1 µM
[8] = target: MAP kinase-interacting serine/threonine-protein kinase 2 (Homo sapiens) (UniProt Q9HBH9); conditions: at 0.1 µM
[9] = target: MAP kinase-interacting serine/threonine-protein kinase 2 (Homo sapiens) (UniProt Q9HBH9); conditions: at 1 µM
[10] = target: Serine/threonine-protein kinase MARK2 (Homo sapiens) (UniProt Q7KZI7); conditions: at 0.1 µM;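 further: mean percent inhibition of PAR-1Balpha kinase activity, reported from the GSK PKIS screen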
Serine/threonine-protein kinase MARK2 (Homo sapiens), sequence (Q7KZI7 whole entry): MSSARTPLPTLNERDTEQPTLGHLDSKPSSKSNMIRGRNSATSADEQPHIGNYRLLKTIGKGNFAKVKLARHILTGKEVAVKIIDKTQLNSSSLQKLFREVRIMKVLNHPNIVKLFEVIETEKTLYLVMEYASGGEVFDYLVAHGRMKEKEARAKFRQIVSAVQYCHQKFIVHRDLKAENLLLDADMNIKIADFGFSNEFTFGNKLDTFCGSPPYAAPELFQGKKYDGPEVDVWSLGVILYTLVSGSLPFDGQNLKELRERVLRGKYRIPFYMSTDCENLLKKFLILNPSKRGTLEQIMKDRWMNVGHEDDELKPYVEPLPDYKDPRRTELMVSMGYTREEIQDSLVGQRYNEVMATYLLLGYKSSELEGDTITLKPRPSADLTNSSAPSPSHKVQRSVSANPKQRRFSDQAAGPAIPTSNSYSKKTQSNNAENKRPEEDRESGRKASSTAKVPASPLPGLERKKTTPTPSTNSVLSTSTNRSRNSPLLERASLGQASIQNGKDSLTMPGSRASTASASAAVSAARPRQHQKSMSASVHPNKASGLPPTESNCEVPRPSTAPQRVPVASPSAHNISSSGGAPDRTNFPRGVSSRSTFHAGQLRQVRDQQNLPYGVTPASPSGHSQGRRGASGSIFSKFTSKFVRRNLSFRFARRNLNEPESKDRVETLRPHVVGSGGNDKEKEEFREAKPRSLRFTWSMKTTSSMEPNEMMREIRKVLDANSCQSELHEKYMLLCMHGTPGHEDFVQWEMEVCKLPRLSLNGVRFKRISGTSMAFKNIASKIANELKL

MAP kinase-interacting serine/threonine-protein kinase 2 (Homo sapiens), sequence (Q9HBH9 whole entry, looked up): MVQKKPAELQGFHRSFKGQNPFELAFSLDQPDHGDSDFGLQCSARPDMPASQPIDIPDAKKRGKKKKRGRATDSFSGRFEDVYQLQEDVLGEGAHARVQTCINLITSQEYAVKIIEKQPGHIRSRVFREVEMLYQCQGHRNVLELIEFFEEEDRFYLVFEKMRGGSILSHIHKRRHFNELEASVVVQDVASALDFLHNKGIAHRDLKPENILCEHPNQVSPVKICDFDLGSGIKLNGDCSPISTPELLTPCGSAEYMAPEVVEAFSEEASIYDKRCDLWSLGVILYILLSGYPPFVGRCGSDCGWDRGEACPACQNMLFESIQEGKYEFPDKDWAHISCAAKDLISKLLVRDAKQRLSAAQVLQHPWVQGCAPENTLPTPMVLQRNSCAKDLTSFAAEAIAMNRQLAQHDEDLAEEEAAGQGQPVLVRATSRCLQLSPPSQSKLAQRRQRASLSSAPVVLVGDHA
MAP/microtubule affinity-regulating kinase 3 (Homo sapiens), sequence (P27448 whole entry, looked up): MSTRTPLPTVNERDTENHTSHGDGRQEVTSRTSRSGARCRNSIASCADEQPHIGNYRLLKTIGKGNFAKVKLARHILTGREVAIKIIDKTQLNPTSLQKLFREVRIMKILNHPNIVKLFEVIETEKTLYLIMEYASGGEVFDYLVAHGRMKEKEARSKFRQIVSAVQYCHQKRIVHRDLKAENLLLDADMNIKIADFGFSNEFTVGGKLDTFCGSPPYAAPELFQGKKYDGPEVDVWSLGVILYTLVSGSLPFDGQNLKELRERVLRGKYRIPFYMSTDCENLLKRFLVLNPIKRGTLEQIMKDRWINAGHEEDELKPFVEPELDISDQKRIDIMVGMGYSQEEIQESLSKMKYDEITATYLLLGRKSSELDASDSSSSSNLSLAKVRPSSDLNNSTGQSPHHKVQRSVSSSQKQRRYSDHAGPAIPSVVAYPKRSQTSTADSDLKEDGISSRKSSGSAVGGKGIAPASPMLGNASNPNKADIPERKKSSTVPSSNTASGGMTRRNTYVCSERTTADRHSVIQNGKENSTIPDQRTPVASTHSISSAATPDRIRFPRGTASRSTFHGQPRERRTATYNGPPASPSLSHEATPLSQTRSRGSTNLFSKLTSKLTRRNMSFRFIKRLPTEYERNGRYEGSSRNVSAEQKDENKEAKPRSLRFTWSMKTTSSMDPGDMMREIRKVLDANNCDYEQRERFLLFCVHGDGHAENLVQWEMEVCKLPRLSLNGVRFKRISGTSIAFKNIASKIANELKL
Maternal embryonic leucine zipper kinase (Homo sapiens), sequence (Q14680 whole entry, looked up): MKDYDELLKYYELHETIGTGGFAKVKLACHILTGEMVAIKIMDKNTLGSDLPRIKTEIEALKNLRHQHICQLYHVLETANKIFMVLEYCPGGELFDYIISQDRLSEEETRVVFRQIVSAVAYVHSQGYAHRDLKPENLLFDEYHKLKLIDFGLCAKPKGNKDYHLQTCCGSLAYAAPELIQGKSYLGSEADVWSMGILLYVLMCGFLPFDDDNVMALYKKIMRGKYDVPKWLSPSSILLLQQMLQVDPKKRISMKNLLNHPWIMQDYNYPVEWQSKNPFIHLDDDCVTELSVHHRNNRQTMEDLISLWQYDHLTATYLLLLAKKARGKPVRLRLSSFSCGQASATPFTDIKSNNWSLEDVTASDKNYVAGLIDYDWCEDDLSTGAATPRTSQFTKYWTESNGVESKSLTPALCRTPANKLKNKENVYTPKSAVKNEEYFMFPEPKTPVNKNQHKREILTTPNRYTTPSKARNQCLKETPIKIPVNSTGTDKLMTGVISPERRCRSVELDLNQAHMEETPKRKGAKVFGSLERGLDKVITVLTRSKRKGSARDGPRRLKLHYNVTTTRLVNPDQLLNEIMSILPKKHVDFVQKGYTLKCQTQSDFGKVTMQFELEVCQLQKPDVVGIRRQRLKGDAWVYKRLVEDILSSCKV
MAP kinase-interacting serine/threonine-protein kinase 1 (Homo sapiens), sequence (Q9BUB5 whole entry, looked up): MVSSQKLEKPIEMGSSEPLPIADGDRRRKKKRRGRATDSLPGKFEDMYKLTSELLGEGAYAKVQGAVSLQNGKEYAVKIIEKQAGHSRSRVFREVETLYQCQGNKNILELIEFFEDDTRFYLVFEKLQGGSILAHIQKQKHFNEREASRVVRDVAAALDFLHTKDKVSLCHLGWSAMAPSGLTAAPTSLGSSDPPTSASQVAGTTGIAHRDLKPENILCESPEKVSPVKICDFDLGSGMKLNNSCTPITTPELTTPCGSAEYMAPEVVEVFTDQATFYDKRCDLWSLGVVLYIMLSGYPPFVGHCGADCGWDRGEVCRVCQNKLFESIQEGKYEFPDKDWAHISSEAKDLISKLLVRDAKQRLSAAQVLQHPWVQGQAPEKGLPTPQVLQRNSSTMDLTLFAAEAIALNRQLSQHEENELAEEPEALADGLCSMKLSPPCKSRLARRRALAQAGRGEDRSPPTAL

Structure (SMILES)	inhibition [1] [%]	inhibition [2] [%]	inhibition [3] [%]	inhibition [4] [%]	inhibition [5] [%]	inhibition [6] [%]	inhibition [7] [%]	inhibition [8] [%]	inhibition [9] [%]	inhibition [10] [%]
COc1cc2c(cc1Nc1nc(Nc3ccsc3C(N)=O)c3cc[nH]c3n1)N(C(=O)CN(C)C)CCC2	4.97	0.47	0.65	1.24	11.3	0.63	0.17	-0.68	0.28	2.05
COc1cccc(-n2ncc3c(N/N=C/c4ccncc4)ncnc32)c1	7.7	1.15	5.01	2.47	6.51	23.2	70.4	15.2	59.2	1.24
COc1cc(C=NNc2ncnc3c2cnn3Cc2ccccc2)ccc1O	4.6	1.11	3.25	13.2	47.1	-2.04	0.25	-0.35	1.29	1.79
Nc1nonc1-c1nc2cnccc2n1C1CCCCC1	24.2	2.83	10.8	10.3	74.6	-0.38	4.63	0.19	8.42	3.67
Fc1ccc(-c2ncn(C3CCNCC3)c2-c2ccnc(Oc3ccccc3)n2)cc1	-0.46	1.68	1.42	3.76	4.43	1.38	2.07	1.12	0.76	-1.21
CCn1c(-c2nonc2N)nc2c(C#CCN)ncc(OCCCN)c21	11.4	3.8	6.19	-1.84	16	-0.19	7.05	5.13	10.2	7.01
CCn1c(-c2nonc2N)nc2c(C#CC(C)(C)O)ncc(OC[C@@H]3CCCN3)c21	67.9	11.6	55.2	1.75	18.4	1.39	1.82	0.48	-0.07	12.9
NS(=O)(=O)c1ccc(-c2ccc3c(NC(=O)C4CC4)n[nH]c3c2)cc1	5.56	0.63	2.61	0.83	1.42	4.28	17.9	0.71	6.29	0.75
Cc1cc(-c2ccco2)cc(C)c1/C=C/c1cncc(-c2nn[nH]n2)c1	1.64	1.35	1.35	1.3	0.19	3.16	29.9	4.58	35.2	1.91
CCn1c(-c2nonc2N)nc2c(C#CC(C)(C)O)nc(O[C@@H](CN)c3ccccc3)cc21	101	74.5	90.7	42.2	90.4	0.51	6.37	5.3	33.1	63.9
COc1cccc(COc2cc(-n3cnc4ccccc43)sc2C(N)=O)c1	2.02	1.15	1	-2.92	-8.42	1.73	12	-0.04	6.31	-2.23
NC(=O)c1sc(-n2cnc3cc(C(F)(F)F)ccc32)cc1OCc1ccccc1Br	0.82	2.12	1.92	4.69	0.55	1.99	2.87	1.3	2.88	-0.02
CCn1c(-c2nonc2N)nc2c(C#CC(C)(C)O)ncc(OCC3CCNCC3)c21	68.8	10.5	54.5	6.83	31.6	1.39	9.05	0.56	4.38	11.3
NS(=O)(=O)c1ccc(N/C=C2\C(=O)Nc3ccc4ncsc4c32)cc1	42.9	11	46.3	38.6	89.5	4.69	24	0.94	10.5	6.29
